Measurements from PubChem BioAssay (NCI).
Compounds without any hit were thinned out: in the full panel of roughly 79,000, 15% have a hit. No stated cut-off is given here; in the data, active means growth inhibition above about 70%; inactive means the rest.

Assays:
[1] = NCI Yeast Anticancer Drug Screen. Data for the rad50 strain (AID 155);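 further: 0% = growth of vehicle-only cultures of the same strain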; conditions: S. cerevisiae rad50 strain growth inhibition; at 50.0 µM; hits give high values
In short: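 Compounds were tested on a yeast strain with an engineered DNA damage repair alteration; the reported value is growth inhibition normalised to vehicle treatment.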

[2] = NCI Yeast Anticancer Drug Screen. Data for the mec2-1 strain (AID 157); conditions: S. cerevisiae mec2-1 strain, at 50.0 µM, hits give high values
In short: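 Using mec2-1 yeast: add compound, measure growth, express inhibition versus vehicle-treated cultures.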

[3] = NCI Yeast Anticancer Drug Screen. Data for the sgs1 mgt1 strain (AID 161);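 further: 0% = growth of cultures given vehicle only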; conditions: S. cerevisiae sgs1 mgt1 strain, at 50.0 µM, hits give high values
In short: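 Percent growth inhibition was derived by comparing compound-exposed mutant yeast with vehicle-exposed cultures. The strain carries alterations in DNA damage repair.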

[4] = NCI Yeast Anticancer Drug Screen. Data for the cln2 rad14 strain (AID 165);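 further: 0% = growth equal to vehicle treated cultures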; conditions: S. cerevisiae cln2 rad14 strain, at 50.0 µM, hits give high values
In short: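 Yeast strain cln2 rad14, bearing defects in cell cycle control and DNA repair, serves as the test system; values reflect growth inhibition compared with vehicle.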

[5] = NCI Yeast Anticancer Drug Screen. Data for the bub3 strain (AID 167); conditions: S. cerevisiae bub3 mutant strain, at 50.0 µM, hits give high values
In short: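 Growth of a checkpoint-deficient yeast mutant is measured after compound exposure. Values represent inhibition relative to vehicle.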

[6] = NCI Yeast Anticancer Drug Screen. Data for the mlh1 rad18 strain (AID 175); conditions: S. cerevisiae mlh1 rad18 strain growth inhibition; at 50.0 µM; hits give high values
In short: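 Steps: expose repair-defective yeast to compound; measure growth; express inhibition against vehicle-treated controls.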

Measured: growth inhibition

CC(C)(C)n1nnnc1N
inactive: [1] -8.55% | [2] -7.55% | [3] 6% | [4] -0.05% | [5] 11.1% | [6] -20.9%

CCCC(NC(=O)CN)C(=O)O (configuration not stated)
inactive: [1] 14.8% | [2] 19.1% | [3] 2% | [4] -50% | [5] -29.4% | [6] 6.5%

NC(=O)NNC(=O)NC12CC3CC(CC(C3)C1)C2
inactive: [1] -19% | [2] -11.8% | [3] -10.2% | [4] -45.8% | [5] 0.65% | [6] 21.6%

CO[Si](CCCN)(OC)OC
inactive: [1] -0.65% | [2] -44.8% | [3] -13.4% | [4] -8.7% | [5] 11.8% | [6] 35.9%

CCOC(=O)c1nnsc1NN
inactive: [1] 8.8% | [2] -7.45% | [3] -47.6% | [4] 0.95% | [5] -22.4% | [6] -4.1%

O=c1c(-c2ccc(O)cc2)coc2cc(OC3OC(CO)C(O)C(O)C3O)cc(O)c12 (configuration not stated)
inactive: [1] -35.5% | [2] -26.8% | [3] -40.8% | [4] -10.7% | [5] -60.2% | [6] -83.3%

OC1c2cc(Br)ccc2-c2c(F)cc(Br)cc21 (configuration not stated)
inactive: [1] 4.9% | [2] -6.75% | [3] -5.3% | [4] 4.65% | [5] 1.9% | [6] -10.9%

CC1(C)CC(Nc2ccc(Nc3ccccc3)cc2)CC(C)(C)N1
inactive: [1] -4.35% | [2] -6.3% | [3] -11.3% | [4] -9.8% | [5] -2.1% | [6] -19.8%

O=C1c2ccc(=O)[nH]c2C(=O)C2CC3=C(CCCC3)CC12 (configuration not stated)
inactive: [1] 20.4% | [2] 24.6% | [3] 59.5% | [4] -71.1% | [5] 42.5% | [6] 44.5%

CC(C)OC1CC1
inactive: [1] 4.65% | [2] -10.6% | [3] -10.5% | [4] 4.9% | [5] 11.7% | [6] -21%

O=C1NC2NC(=O)NC2N1 (configuration not stated)
inactive: [1] 6.6% | [2] -27.1% | [3] -3% | [4] -9.6% | [5] -2.05% | [6] 10.2%

NCCCN(CCCCN(CCCN)C(=O)OCc1ccccc1)C(=O)OCc1ccccc1
inactive: [1] 6.85% | [2] -13.1% | [3] -18.9% | [4] 8.55% | [5] 1.2% | [6] -55.9%

CC1(C)C(O)c2ccccc2OC1N1CCN(C2Oc3ccccc3C(O)C2(C)C)CC1 (configuration not stated)
inactive: [1] -18.4% | [2] -1.35% | [3] 23.8% | [4] -4.65% | [5] -10.8% | [6] -8.6%

Oc1[nH]c2ccccc2c1N=Nc1nc(-c2ccccc2)cs1
inactive: [1] -40.6% | [2] -52% | [3] -46% | [4] -0.9% | [5] -30.4% | [6] -18.8%

CCOC(=O)c1cc2c(nc1C)-c1cc(Cl)ccc1OC2OCc1ccccc1 (configuration not stated)
inactive: [1] -1.65% | [2] -3% | [3] -21.6% | [4] -3.55% | [5] -12.2% | [6] 4.3%

Cc1n(Cc2ccccc2)nc2sc(N)n[n+]12
inactive: [1] -32% | [2] -9.45% | [3] -56.3% | [4] -0.55% | [5] -4.65% | [6] -6.95%

CCC(=O)NC(Nc1cccc(F)c1)(C(F)(F)F)C(F)(F)F
inactive: [1] -28.5% | [2] -36.6% | [3] -20.7% | [4] 13.3% | [5] -20.9% | [6] -66.8%

COC(=O)C1CCC(=O)N1C(c1ccc(OC)cc1)c1ccc2c(c1)OCO2 (configuration not stated)
inactive: [1] -0.1% | [2] 20.9% | [3] 11.1% | [4] 11.7% | [5] 31.5% | [6] 34%

O=C1Cc2ccccc2C(O)=C1c1cnccn1
inactive: [1] 6.3% | [2] 11.2% | [3] 19.6% | [4] -1.6% | [5] 0.25% | [6] 5.95%

Cc1nnc2sc(Cl)nn12
inactive: [1] 26.9% | [2] 48.8% | [3] 48.1% | [4] 17.7% | [5] 12.9% | [6] 22.8%

O=C(O)C(Cl)(c1ccccc1)c1ccccc1
inactive: [1] -6.5% | [2] -13% | [3] 7.5% | [4] -19.9% | [5] 3.55% | [6] -12.8%

CCCCn1cc(C(=O)O)c(=O)c2c3sccc3ccc21
inactive: [1] -24.1% | [2] -35.8% | [3] -8.95% | [4] -5.15% | [5] -9.5% | [6] -26.1%

CCCCCSc1ncnc2c1ncn2CO
inactive: [1] 0.9% | [2] 18.1% | [3] 7.45% | [4] 9.75% | [5] 42.7% | [6] 3.6%

O=C(c1ccccc1)N(N=C(c1ccc([N+](=O)[O-])cc1)c1ccc([N+](=O)[O-])cc1)c1ccccc1
inactive: [1] 24.7% | [2] 15.1% | [3] -6.6% | [4] -5.9% | [5] 5% | [6] 10.6%

CCCCCCC(=O)NC(O)C(Cl)(Cl)C(C)Cl (configuration not stated)
inactive: [1] 1.1% | [2] -6.6% | [3] -6.2% | [4] -56.8% | [5] -19.8% | [6] 4.1%

CCC1(O)C(=O)Nc2ccccc2C1=O (configuration not stated)
inactive: [1] -3% | [2] -22.8% | [3] -17.3% | [4] -13.6% | [5] -23.1% | [6] -5.85%

CSc1cc(C)c(OC(=O)Nc2cc(C)ccc2C)c(C)c1
inactive: [1] -3.45% | [2] 0.8% | [3] 3% | [4] 1% | [5] 33.2% | [6] 9.75%

O=C(O)c1cocc1C(=O)O
inactive: [1] 3.2% | [2] -3.4% | [3] -13.6% | [4] -14.8% | [5] -2.65% | [6] -3.95%

O=C(c1ccccc1)N(C(=O)c1ccccc1)c1cccc[n+]1[O-]
inactive: [1] 4.4% | [2] -2.25% | [3] -1.75% | [4] -12.2% | [5] -10.2% | [6] -4%

O=C(O)C(CCc1cccc(Cl)c1)C(=O)O
inactive: [1] 8.1% | [2] -13.8% | [3] -0.85% | [4] 2.15% | [5] 4.35% | [6] -11.6%

C=CCOC(=O)NC(Cc1ccc(O)cc1)C(=O)O (configuration not stated)
inactive: [1] -0.05% | [2] -4.85% | [3] 4.5% | [4] 3.65% | [5] -10.8% | [6] -2.45%

CC(C)CCCC(C)[C@H]1CCC2[C@@H]3CCC4Cc5nc6c(nc5C[C@]4(C)C3CC[C@@]21C)CC1CC[C@@H]2C(C[C@@H](O)[C@@]3(C)C2C[C@@H]2OC4(CCC(C)CO4)C(C)[C@@H]23)[C@@]1(C)C6 (some centres not stated)
inactive: [1] -19.6% | [2] 1.65% | [3] -21.8% | [4] -15% | [5] -10.9% | [6] -8.65%

CC(C)OP(=O)(OC(C)C)C1C(P(=O)(OC(C)C)OC(C)C)C(F)(F)C1(F)F (configuration not stated)
inactive: [1] 11.4% | [2] 10.9% | [3] -7.35% | [4] -2.65% | [5] -2% | [6] 14.3%

CCCCOC(=O)c1ccc(NC(=O)CCCN(CC)CC)cc1
inactive: [1] 5.5% | [2] -2.3% | [3] 0.85% | [4] 13.2% | [5] 14.4% | [6] -5%

S=c1nc[nH]c2c1CNC2
inactive: [1] -8.2% | [2] 10.9% | [3] -5.4% | [4] 1.7% | [5] 5.25% | [6] -6.15%

C[C@]12CC[C@@H]3c4ccc(O)cc4CC[C@H]3[C@@H]1CC[C@@H]2OC(=O)CCc1ccccc1
inactive: [1] 35.1% | [2] 9.8% | [3] 26.3% | [4] 28.5% | [5] -2.4% | [6] 31.1%

N=C(N)c1nc2ccccc2s1
inactive: [1] 6.2% | [2] -13.5% | [3] 17.4% | [4] 7.65% | [5] 24% | [6] 5.3%

NCCS/C=C/C(=O)Oc1ccc(Br)cc1
inactive: [1] 35.5% | [2] 0.85% | [3] 12.1% | [4] -1.3% | [5] -9.9% | [6] 53.9%

Cn1c(N)cc(=O)nc1N
inactive: [1] -7.55% | [2] 2.05% | [3] 6.2% | [4] 10.7% | [5] -1% | [6] 8.2%

CCCCCCCC(=O)OCC(COC(=O)CCCCCCC)OC(=O)CCCCCCC
inactive: [1] 40.8% | [2] 3.6% | [3] 1.6% | [4] -33.5% | [5] 9.55% | [6] 27.1%

COc1cc(O)c2c(c1)C(=O)C1=C(C2=O)[C@@H](C)OC(C)C1 (some centres not stated)
inactive: [1] -4.3% | [2] 10.2% | [3] 19.9% | [4] 11.1% | [5] 12.8% | [6] 19.8%

COc1cccc(C2c3cc4c(cc3OC(N3CCCCC3)C2C)OCO4)c1O (configuration not stated)
inactive: [1] -22.5% | [2] -31.1% | [3] 0.15% | [4] 18.9% | [5] -2.5% | [6] 0.1%
